Each structure is given as a SMILES string. Values without a mark were called inactive. Inconclusive results are not listed. Active and inactive are the calls of the source. Unless noted, calls follow the shape of the full dose curve.

The nature of assay [1]: Nuclear factor erythroid 2-related factor 2/antioxidant responsive element (Nrf2/ARE) small molecule agonists: qHTS cell viability counter screen in human keratinocytes (AID 1919968; active = well fitted curve in the direction sought with a large enough effect in the repeat runs; an effect the other way counts as inactive or inconclusive; also: nearly all actives have a fitted effect of over 55% in size). In a few lines: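 Fluorescence read-out from CellTiter-Fluor after 1 h at 37 C. Wells held HaCaT-derived ARE-luciferase reporter cells (1,500/well) treated 23 h with DMSO-dissolved compounds. Run in the same wells as the luciferase agonist read.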
A general note: In qHTS, concentration-response curves come from the screen itself.

Assay [2] can be described thus: Nuclear factor erythroid 2-related factor 2/antioxidant responsive element (Nrf2/ARE) small molecule agonists: luciferase reporter gene qHTS assay in human keratinocytes (AID 1919969). Also: nearly all actives have a fitted effect of over 35% in size. Also: potency is read from the fitted curve at half-maximal effect.
In assay [3] the target is KiSS-1 receptor (Homo sapiens) (UniProt Q969F8). As to the kind of experiment: Human kisspeptin (KISS1R) small molecule agonists, calcium flux assay in KISS1R-HEK293 cells (AID 1920064; active = well fitted curve in the direction sought with a large enough effect in the repeat runs; an effect the other way counts as inactive or inconclusive). In a few lines:
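Calcium flux read-out: kinetic fluorescence at Ex/Em=480/540, 1 s intervals over 3 min, after pin-tool compound addition to dye-loaded KISS1R-HEK293 cells. Fifteen concentrations, triplicates.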
A general note: Calcium flux is commonly read through the fluorescence of an indicator in the cells.

Assay [4] can be described thus: p53 small molecule agonists, cell-based qHTS assay with human liver microsomes (AID 1963577).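 Also: p53 response element beta-lactamase reporter cells with liver microsomes plus NADPH.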 In a few lines:
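Steps: plate p53RE-bla cells, incubate 5 h at 37 C; add compound in DMSO; add microsomes (0.5 mg/mL final) and NADPH (0.5 mg/mL final); incubate 16 h at 37 C; add LiveBLAzer, 2 h RT; read fluorescence.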

The nature of assay [5]: p53 small molecule agonists, cell-based qHTS assay with rat liver microsomes (AID 1963578). The procedure, abridged: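 Metabolic activation is supplied by rat liver microsomes with NADPH (each 0.5 mg/mL final). p53RE-bla cells incubate with compound 16 h at 37 C; reporter activity is measured by LiveBLAzer fluorescence.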
Assay [6] in a line: p53 small molecule agonists, cell-based qHTS assay with human liver microsomes: qHTS cell viability counter screen (AID 1963579). Also: nearly all actives have a fitted effect of over 45% in size. The procedure, abridged: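 After the 460/530 nm beta-lactamase read, CellTiter-Glo was added to the same wells and luminescence measured after 30 min at room temperature, giving viability of p53RE-bla cells treated 16 h with compounds plus microsomes and NADPH.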

A short description of assay [7]: p53 small molecule agonists, cell-based qHTS assay with rat liver microsomes: qHTS cell viability counter screen (AID 1963580). Also: nearly all actives have a fitted effect of over 45% in size. In a few lines: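 Cytotoxicity counter screen: intracellular ATP read by CellTiter-Glo luminescence in the p53 reporter wells. HCT-116 p53RE-bla cells were treated for 16 h at 37 C alongside rat liver microsomes and NADPH, each 0.5 mg/mL final.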

Assay [8] in a line: p53 small molecule agonists, cell-based qHTS assay: qHTS cell viability counter screen (AID 1963581). Also: nearly all actives have a fitted effect of over 45% in size. The procedure, abridged: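 Cytotoxicity read-out: ATP-based luminescence (CellTiter-Glo, 30 min RT) measured in the same wells as the p53 reporter assay, HCT-116 p53RE-bla cells, 16 h compound exposure at 37 C.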
Assay [9] in a line: p53 small molecule agonists, cell-based qHTS assay (AID 1963582; active = well fitted activation curve with a large enough effect in the signal ratio in the repeat runs, not every such curve was filed as active; the % refers to the signal ratio). The procedure, abridged: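 Fluorescence intensity read-out of a beta-lactamase reporter under a p53 response element. Cells were exposed to DMSO-dissolved compounds for 16 h at 37 C, then developed with FRET substrate for 2 h at RT.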
A short description of assay [10]: cAMP Responsive Elements (CRE) small molecule agonists, cell-based qHTS assay (AID 1963590). The procedure, abridged:
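Beta-lactamase reporter readout: LiveBLAzer B/G FRET substrate, 2 h at room temperature, added after 3 h compound treatment of CRE-bla HEK 293T cells at 37 C/5% CO2.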

The target of assay [11] is Beta-2 adrenergic receptor (Homo sapiens) (UniProt P07550). As to the kind of experiment: Adrenergic beta2 receptor (ADRB2) small molecule antagonists, cell-based qHTS assay (AID 1963592). Also: series mostly up to about 92 µM; nearly all actives have a fitted effect of over 50% in size. The procedure, abridged:
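Assay format: CHO-ADRB2 cells, 18-20hr seeding at 37C/5% CO2, then compound plus 1nM isoproterenol agonist mix for 0.5hr RT. Homogeneous time-resolved fluorescence cAMP detection after 1hr, expressed as 665/615 nm ratio.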

In assay [12] the target is D(2) dopamine receptor (Homo sapiens) (UniProt P14416). The experiment in a line: Dopamine D2 receptor (DRD2) small molecule agonists, cell-based qHTS assay (AID 1963594). Also: nearly all actives have a fitted effect of over 35% in size. The procedure, abridged: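 cAMP accumulation in DRD2-HEK293 cells measured by HTRF after 1 h detection; compounds added 10 min before NKH477 (200nM […]) forskolin-analogue stimulation, 30 min at room temperature, with Ro20-1724 present at 0.1 mM final.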
Chain of D(2) dopamine receptor (Homo sapiens) (P14416 whole entry, looked up): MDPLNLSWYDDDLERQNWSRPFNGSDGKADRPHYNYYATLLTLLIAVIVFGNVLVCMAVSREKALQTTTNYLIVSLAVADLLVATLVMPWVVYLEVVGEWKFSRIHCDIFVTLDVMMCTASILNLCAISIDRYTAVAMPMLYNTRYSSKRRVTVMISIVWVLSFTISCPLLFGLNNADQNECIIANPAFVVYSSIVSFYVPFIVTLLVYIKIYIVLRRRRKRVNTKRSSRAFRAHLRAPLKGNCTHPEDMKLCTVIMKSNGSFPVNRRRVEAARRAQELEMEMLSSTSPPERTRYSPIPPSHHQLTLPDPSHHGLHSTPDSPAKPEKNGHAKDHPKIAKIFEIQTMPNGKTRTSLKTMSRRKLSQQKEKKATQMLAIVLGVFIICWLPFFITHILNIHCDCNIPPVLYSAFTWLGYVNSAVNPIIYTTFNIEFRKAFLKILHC

Assay [13] has the same target. As to the kind of experiment: Dopamine D2 receptor (DRD2) small molecule antagonists, cell-based qHTS assay (AID 1963595; active = well fitted inhibition curve with a large enough effect in the signal ratio in the repeat runs, with a control signal flat; the % refers to the signal ratio). The procedure, abridged:
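Human DRD2 antagonist qHTS measuring cAMP by HTRF. The cells are exposed to compound for 10 min, then to NKH477 (200 nM) and quinpirole (12 nM) for 30 min at RT, with Ro20-1724 (0.1 mM) present throughout.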

Assay [14] can be described thus: G protein-coupled receptor (GPCR) small molecule agonists, calcium flux assay: HEK293 wild type cell line counter screen (AID 1920065). In a few lines:
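Agonist mode; 18 h seeding at 37 C, 1 h dye load at 37 C; compounds pinned from DMSO, ATP as positive control; kinetic fluorescence 480/540 nm, 3 min, 1 s reads; 15 concentrations, triplicate.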

The target in assay [15] is 5-hydroxytryptamine receptor 2A (Homo sapiens) (UniProt P28223). The experiment in a line: 5-hydroxytryptamine receptor 2A (HTR2A) small molecule antagonists, cell-based qHTS assay (AID 1963586). Also: nearly all actives have a fitted effect of over 45% in size. The procedure, abridged: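 CHO cells stably expressing human HTR2A were plated for 18 h at 37 C, then loaded with calcium dye for 1 h. Compounds were preincubated 5 min at room temperature before DOI (4 nM solution) was added. Kinetic fluorescence was read for 3 min.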
Chain of 5-hydroxytryptamine receptor 2A (Homo sapiens) (P28223 whole entry, looked up): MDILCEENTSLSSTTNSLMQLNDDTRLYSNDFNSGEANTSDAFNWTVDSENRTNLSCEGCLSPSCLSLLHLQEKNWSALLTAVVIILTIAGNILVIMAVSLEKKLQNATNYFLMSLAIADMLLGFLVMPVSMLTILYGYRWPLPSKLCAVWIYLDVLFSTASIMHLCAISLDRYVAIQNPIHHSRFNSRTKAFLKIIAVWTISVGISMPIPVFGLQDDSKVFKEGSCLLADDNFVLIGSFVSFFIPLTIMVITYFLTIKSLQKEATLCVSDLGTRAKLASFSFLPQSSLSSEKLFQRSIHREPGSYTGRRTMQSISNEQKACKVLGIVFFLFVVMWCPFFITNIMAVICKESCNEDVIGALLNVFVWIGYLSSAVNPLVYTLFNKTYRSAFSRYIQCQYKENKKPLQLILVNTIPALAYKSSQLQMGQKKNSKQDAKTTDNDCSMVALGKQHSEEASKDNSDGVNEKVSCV

In assay [16] the target is Muscarinic acetylcholine receptor M1 (Homo sapiens) (UniProt P11229). The experiment in a line: Cholinergic receptor muscarinic 1 (CHRM1) small molecule antagonists, cell-based qHTS assay (AID 1963588). Also: nearly all actives have a fitted effect of over 40% in size. In a few lines: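 Compounds were tested at 15 concentrations in three independent runs. Dye-loaded CHRM1-CHO cells were exposed 5 min at room temperature before stimulation by acetylcholine added at 50nM. Intracellular calcium was read kinetically on FDSS for 3 min.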
Chain of Muscarinic acetylcholine receptor M1 (Homo sapiens) (P11229 whole entry, looked up): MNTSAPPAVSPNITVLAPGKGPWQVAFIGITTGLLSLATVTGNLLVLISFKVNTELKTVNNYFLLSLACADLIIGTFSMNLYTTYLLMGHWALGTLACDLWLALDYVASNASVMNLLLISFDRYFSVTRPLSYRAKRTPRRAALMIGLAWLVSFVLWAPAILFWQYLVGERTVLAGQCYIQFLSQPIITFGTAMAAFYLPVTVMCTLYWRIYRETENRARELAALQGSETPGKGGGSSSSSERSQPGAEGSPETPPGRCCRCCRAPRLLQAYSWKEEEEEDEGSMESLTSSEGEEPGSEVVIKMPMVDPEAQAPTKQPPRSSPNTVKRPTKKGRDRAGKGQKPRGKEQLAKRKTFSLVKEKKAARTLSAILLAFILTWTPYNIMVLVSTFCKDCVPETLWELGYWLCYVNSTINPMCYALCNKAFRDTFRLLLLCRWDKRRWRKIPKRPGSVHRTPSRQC

For assay [17] the target is unchanged. The experiment in a line: Cholinergic receptor muscarinic 1 (CHRM1) small molecule agonists, cell-based qHTS assay (AID 1963589). Also: nearly all actives have a fitted effect of over 35% in size. In a few lines: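 Calcium flux read-out: kinetic fluorescence at 1 sec intervals after pin-tool compound addition to dye-loaded CHRM1-CHO cells (human M1). Agonist mode; 15 concentrations tested in triplicate independent runs.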

A short description of assay [18]: cAMP Responsive Elements (CRE) small molecule antagonists, cell-based qHTS assay (AID 1963591; active = well fitted inhibition curve with a large enough effect in the signal ratio in the repeat runs, not every such curve was filed as active; the % refers to the signal ratio). In a few lines: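 HEK293T CRE-bla; 18 h preincubation; compound pin-transfer; NKH477 0.25 uM final, 3 h, 37 C; LiveBLAzer FRET substrate 2 h RT.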
Assay [19] has as its target 5-hydroxytryptamine receptor 2A (Homo sapiens) (UniProt P28223). The experiment in a line: 5-hydroxytryptamine receptor 2A (HTR2A) small molecule agonists, cell-based qHTS assay (AID 1963587). Also: nearly all actives have a fitted effect of over 30% in size. In a few lines:
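Kinetic calcium-flux fluorescence (2 min, 1 sec intervals) after compound addition in agonist mode. HTR2A-CHO cells were cultured 18 h, then dye-loaded 1 h at 37 C.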
% is scaled to controls: 0 for no effect and ±100 for the full control effect.

Chain of KiSS-1 receptor (Homo sapiens) (Q969F8 whole entry, looked up): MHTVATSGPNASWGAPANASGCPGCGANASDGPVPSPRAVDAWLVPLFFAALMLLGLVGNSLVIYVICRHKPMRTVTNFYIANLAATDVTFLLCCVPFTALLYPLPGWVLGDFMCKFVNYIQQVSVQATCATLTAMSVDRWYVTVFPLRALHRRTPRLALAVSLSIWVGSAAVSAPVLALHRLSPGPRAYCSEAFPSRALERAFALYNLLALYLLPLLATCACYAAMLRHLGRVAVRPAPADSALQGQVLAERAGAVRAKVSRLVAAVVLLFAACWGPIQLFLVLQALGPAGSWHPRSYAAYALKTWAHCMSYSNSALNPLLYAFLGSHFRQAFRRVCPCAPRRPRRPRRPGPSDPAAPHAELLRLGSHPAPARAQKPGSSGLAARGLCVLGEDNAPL
Chain of Beta-2 adrenergic receptor (Homo sapiens) (P07550 whole entry, looked up): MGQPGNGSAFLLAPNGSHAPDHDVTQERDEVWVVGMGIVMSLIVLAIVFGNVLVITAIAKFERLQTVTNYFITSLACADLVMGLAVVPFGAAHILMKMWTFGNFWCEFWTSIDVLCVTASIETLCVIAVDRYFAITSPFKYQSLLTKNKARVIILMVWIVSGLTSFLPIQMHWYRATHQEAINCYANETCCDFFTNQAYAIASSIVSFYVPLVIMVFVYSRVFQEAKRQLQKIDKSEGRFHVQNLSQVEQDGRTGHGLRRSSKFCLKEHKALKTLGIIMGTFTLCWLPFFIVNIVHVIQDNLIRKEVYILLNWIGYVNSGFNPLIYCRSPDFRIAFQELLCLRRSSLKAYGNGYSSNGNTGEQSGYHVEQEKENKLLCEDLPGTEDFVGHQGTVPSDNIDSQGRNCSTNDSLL

With `NCC(=O)O`, the activity change, negative = cytotoxicity in [1] was -4.41% [at 19 µM]; in [6], -11.7% [at 13.5 µM]; in assay [7], -0.16% [at 13.5 µM]; in [8] it was -0.356% [at 13.5 µM]. Besides, the activity, positive = activation in assay [2] is -0.375% [at 19 µM]. In addition, the activation in [3] is -0.57% [at 15.8 µM]; in assay [4], 0.573% [at 13.5 µM]; in [5] it was 1.19% [at 13.6 µM]; in [9], 0.144% [at 13.5 µM]; in assay [10], -1.05% [at 19 µM]; in assay [12], 4.26% [at 19 µM]. For the same molecule, the activity change, negative = inhibition was -10.5% [at 19 µM] in assay [11] and -7.27% [at 18.9 µM] in assay [13].

Regarding `CC(C)=CCC1C(=O)N(c2ccccc2)N(c2ccccc2)C1=O`, the Potency result in assay [1], in assay [4], in [5], in assay [7], in assay [8] and in [15] was “inactive” throughout. Also, the Potency result in assay [16], in assay [17], in assay [18] and in [12] was “inactive” each time. Also, the Potency in assay [2] was 29.8 µM (active). The result in [3] and in assay [14] was inactive.

In the case of `Cc1cccc(C)c1OCC(=O)N[C@@H](Cc1ccccc1)[C@@H](O)C[C@H](Cc1ccccc1)NC(=O)[C@H](C(C)C)N1CCCNC1=O`, the Potency entry in assay [1], in assay [2], in assay [5], in [6], in assay [7] and in assay [8] was “inactive” throughout. In addition, the Potency result in assay [15], in [16], in [17], in [11], in assay [12] and in assay [13] was “inactive” throughout. Also, the result in assay [3] and in assay [14] was inactive.

Regarding `COC(=O)c1ccc(NC(C)=O)cc1OC`, the Potency result in [1], in [2], in assay [4], in [5], in [6] and in assay [7] was “inactive” throughout. The Potency entry in [8], in [9], in assay [15], in assay [19], in assay [17] and in assay [10] was “inactive” throughout. Also, the Potency result in [18], in assay [11], in assay [12] and in assay [13] was “inactive” in each case. The outcome in assay [3] was inactive.

For the molecule `OCCNCc1ccccc1`, the Potency result in [1], in [5], in assay [8], in [9], in assay [19] and in assay [16] was “inactive” in each case. Also, the Potency entry in assay [17], in assay [10], in assay [18], in assay [11], in assay [12] and in assay [13] was “inactive” in each case. Besides, the Potency in assay [2] is 68.6 µM (active). Moreover, the outcome in [3] and in [14] was inactive.

Take `CO[C@@H]1[C@@H](OC(N)=O)[C@@H](O)[C@H](Oc2ccc3c(O)c(NC(=O)c4ccc(O)c(CC=C(C)C)c4)c(=O)oc3c2C)OC1(C)C`: the Potency entry in assay [1], in assay [2], in assay [4], in [5], in [7] and in [8] was “inactive” throughout. For the same molecule, the Potency result in [9], in assay [15], in assay [19], in assay [16], in assay [17] and in assay [10] was “inactive” in each case. Also, the Potency result in assay [18], in assay [11], in [12] and in assay [13] was “inactive” throughout. Moreover, the result in assay [3] was inactive.

With `O=C(O)c1cc(C(=O)O)c(C(=O)O)cc1C(=O)O`, the Potency result in assay [1], in [2], in assay [4], in assay [7], in [8] and in assay [9] was “inactive” each time. The Potency entry in assay [15], in assay [16], in assay [17], in assay [10], in assay [18] and in assay [12] was “inactive” each time. Also, in assay [13], the Potency entry was “inactive”. The result in assay [3] and in [14] was inactive.

As to `N=C(N)c1ccc(OCCCOc2ccc(C(=N)N)cc2)cc1`, the Potency result in [1], in [2], in assay [4], in assay [5], in assay [6] and in assay [7] was “inactive” throughout. Further, the Potency entry in assay [8], in assay [15], in [19], in [16], in assay [17] and in assay [10] was “inactive” each time. Besides, the Potency result in assay [18], in [11] and in [12] was “inactive” each time. Besides, the outcome in assay [3] was inactive.

Source of the values: PubChem BioAssay (Tox21).
